Test results published in PubChem BioAssay (Tox21).
Values joined by “and” are separate entries in the source; they are usually repeats but may differ in a detail not shown here. Equal entries are not always repeated. Inconclusive results are not listed. Where a call stands in place of a potency, no number is given. The source holds several records for some structures; these can differ, active in one and inactive in another. Active and inactive are the calls of the source. Unless noted, calls come from the whole dose curve; as a rule, active = well fitted curve in the direction sought with a large enough effect in the repeat runs; inconclusive = weak or mixed curves; inactive = no such curve, though single readings can be large; an effect the other way counts as inactive or inconclusive.

Columns and labels:
[1] = qHTS assay to identify small molecule agonists of H2AX - cell viability counter screen (AID 1224847; calls by dose curve; note: nearly all actives have a fitted effect of over 30% in size; note: potency is the fitted concentration of half-maximal effect;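 for activity change, negative = cytotoxicity: wild-type CHO-K1 cells; top concentration of the series differs between compounds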)
Procedure, shortened: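 CHO-K1 cells plated overnight at 37C, then exposed 3 h at 37C to compounds at 15 concentrations (0.76% DMSO final). Viability by CellTiter-Glo luminescence after 30 min at room temperature.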

[2] = qHTS assay to identify small molecule antagonists of the estrogen related receptor (ERR) signaling pathway from Tox21 library (AID 1224848); note: nearly all actives have a fitted effect of over 50% in size; note: potency is the fitted concentration of half-maximal effect
Procedure, shortened: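 Luminescent reporter read-out (ONE-Glo) from NTP's ERR cell line after 18 h treatment at 37 C with DMSO-dissolved Tox21 compounds; cells pre-plated 6 h beforehand at 2,000 per well.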

[3] = qHTS assay to identify small molecule agonists of the estrogen related receptor (ERR) signaling pathway from Tox21 library (AID 1224849; calls by dose curve; note: nearly all actives have a fitted effect of over 15% in size); conditions: ERR reporter cell line, ONE-Glo luciferase, 18 h
Procedure, shortened: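 We plated ERR reporter cells, waited 6 h, added compounds in DMSO by pin tool and incubated them 18 h at 37 C. ONE-Glo was then added and luminescence read after 30 min.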

[4] = qHTS RealTime-Glo MT Cell Viability Assay in HepG2 cells - 24 hour (AID 1224867); note: nearly all actives have a fitted effect of over 50% in size
Procedure, shortened: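 Compound treatment began 5 h after plating HepG2 cells (600/well) with NanoLuc luciferase and prosubstrate. Plates stayed at 37 C for 40 h; luminescence was captured at six time points, 0 h through 40 h.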

[5] = qHTS RealTime-Glo MT Cell Viability Assay in HEK293 cells - 32 hour (AID 1224868); note: nearly all actives have a fitted effect of over 50% in size; note: potency is the fitted concentration of half-maximal effect
Procedure, shortened: (§1)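 Quantitative high-throughput screen of the Tox21 10K library in HEK293: cells and RealTime-Glo reagents plated together, compound added at 5 h, luminescence monitored through 40 h at 37 C.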

[6] = A CellTox Green Cytotoxicity Assay to monitor cytotoxicity in HEK293 cells - 0 hour (AID 1224869); note: nearly all actives have a fitted effect of over 50% in size
Procedure, shortened: (§2)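 Each value comes from one timepoint of a single continuous run in which HEK293 cells with CellTox Green were exposed to compound for up to 40 h at 37 C, dye fluorescence rising with cell death.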

[7] = qHTS RealTime-Glo MT Cell Viability Assay in HepG2 cells - 40 hour (AID 1224870); note: nearly all actives have a fitted effect of over 50% in size
Procedure, shortened: (§3)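 HepG2 cells (600/well) mixed with RealTime-Glo MT reagent, settled 5 h at 37 C/5% CO2 before compound addition. Nonlytic NanoLuc luminescence from viable-cell prosubstrate reduction read repeatedly during 40 h treatment at 37 C.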

[8] = A CellTox Green Cytotoxicity Assay to monitor cytotoxicity in HEK293 cells - 40 hour (AID 1224871); note: nearly all actives have a fitted effect of over 45% in size; note: potency is the fitted concentration of half-maximal effect
Procedure, shortened: as §2

[9] = qHTS RealTime-Glo MT Cell Viability Assay in HEK293 cells - 16 hour (AID 1224872)
Procedure, shortened: as §1

[10] = qHTS RealTime-Glo MT Cell Viability Assay in HepG2 cells - 8 hour (AID 1224873); note: nearly all actives have a fitted effect of over 55% in size
Procedure, shortened: as §3

Structure (SMILES)	Potency [1]	Potency [2]	activity change, positive = activation ([3]; at 92.4 µM (top of the series))	outcome [4]	Potency [5]	Potency [6]	outcome [7]	Potency [8]	outcome [9]	outcome [10]	activity change, positive = activation ([3]; at 42.5 µM (top of the series))	activity change, negative = cytotoxicity [9]
C=CC(N)=O	inactive	inactive	7.14% (inactive)	inactive	inactive	inactive	inactive	inactive	inactive	inactive		
Cc1cccc([N+](=O)[O-])c1	inactive	inactive	5.45% (inactive) and 0.517% (inactive)	inactive	inactive	inactive	inactive	inactive	inactive	inactive		
CCOC(=O)c1ccccc1C(=O)OCC	inactive	inactive	2.2% (inactive) and 2.35% (inactive)	inactive	inactive	inactive	inactive	inactive	inactive	inactive		
CC(=O)C=C(C)C	inactive	inactive	0.13% (inactive) and 3.17% (inactive)	inactive			inactive	inactive	inactive	inactive		
CNC(=O)Oc1ccccc1OC(C)C	inactive	inactive	0.314% (inactive)	inactive	inactive		inactive	inactive	inactive	inactive		
Clc1cccc(Cl)c1Cl	inactive	inactive	0.683% (inactive)	inactive	inactive	inactive	inactive	inactive	inactive	inactive		
COc1ccc2c3c1O[C@H]1[C@@H](O)C=C[C@H]4[C@@H](C2)N(C)CC[C@@]341	inactive	26.9 µM (active) and inactive	-50.6% (inactive) and -3.7% (inactive)	inactive			inactive	inactive	inactive	inactive		
CC(C)(C)OOC(C)(C)C	inactive	inactive	-1.09% (inactive)	inactive	inactive		inactive	inactive	inactive	inactive	6.85% (inactive)	
CCc1cccc(C)c1N(C(=O)CCl)C(C)COC (stereo unspecified)	inactive	51.3 µM (active) and 54.5 µM (active)	-45.5% (inactive) and -42% (inactive)	inactive		inactive	inactive	inactive	inactive	inactive		
CN(N=O)c1ccccc1	inactive	inactive	0% (inactive) and 7.25% (inactive)	inactive		inactive	inactive	inactive	inactive	inactive		
CN(C)CCO	inactive	inactive	0.0173% (inactive) and 5.21% (inactive)	inactive	inactive	inactive	inactive	inactive	inactive	inactive		
Nc1ccccc1C(=O)O	inactive	inactive	6.82% (inactive)	inactive		inactive	inactive	inactive	inactive	inactive	5.44% (inactive)	
BrCCBr	inactive	inactive	3.43% (inactive) and 4.88% (inactive)	inactive	inactive	inactive	inactive	inactive	inactive	inactive		
C=C(C)CCl	inactive			inactive	inactive	inactive	inactive	inactive		inactive		7.57% [at 6.97 µM] (inactive)
Nc1ccc(Cc2ccc(N)cc2)cc1	inactive			inactive	inactive	inactive	inactive	inactive	inactive	inactive		
CC(C)(Cl)Cl	inactive			inactive	inactive		inactive	inactive	inactive	inactive		
[O-][Cl+2]([O-])O	inactive			inactive	inactive		inactive	inactive	inactive	inactive		
C1CN2CCN1CC2	inactive			inactive	inactive		inactive	inactive and 17.4 µM (active)	inactive	inactive		
CCN(CC)c1ccccc1	inactive			inactive	inactive		inactive	inactive	inactive	inactive		
Nc1ccc(Br)cc1	inactive			inactive	inactive	inactive	inactive	inactive	inactive	inactive		
CCNc1nc(NC(C)C)nc(SC)n1	inactive			inactive	inactive		inactive	inactive	inactive	inactive		
CN=C=S	inactive	inactive	0.382% (inactive) and 8.43% (inactive)	inactive			inactive	inactive	inactive	inactive		
O=S(=O)(c1ccc(Cl)cc1)c1cc(Cl)c(Cl)cc1Cl	89.6 µM (active)			inactive	inactive	inactive	inactive	inactive	inactive	inactive		
CCCCN(CC)C(=O)SCCC	inactive			inactive	inactive and 19.5 µM (active)		inactive	inactive	inactive	inactive		
COC(=O)NC(=S)Nc1ccccc1NC(=S)NC(=O)OC	inactive			inactive	inactive	inactive	inactive	inactive	inactive	inactive		
OCCN(CCO)CCO	inactive			inactive	inactive	inactive	inactive	inactive	inactive	inactive		
